Most compounds without a hit are left out; they make up all but 2.4% or so of the library.
Epigenetic derep: regulators of epigenetic silencing causing reporter derepression in mouse cells | murine LDR cells, GFP reporter derepression, 30 h | Potency, µM (series often up to 53.9 µM), inactives show at the highest dose GFP activation, usual class: activators | actives 0.2% (n = 280,000); further: % of control where 0% means no effect; nearly all actives have a fitted effect of over 60% in size
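Murine LDR cells carrying a silenced, genomically integrated CMV-driven GFP reporter were exposed to compound for 30 hours at 37 C. After PBS washes, GFP-positive cells (20–120 um objects) were counted by laser-scanning microplate cytometry.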
Nrf2 block: inhibitors of Nrf2 signaling. A549 ARE-Fluc reporter, luciferase luminescence, 18-24 h. Potency, µM (highest dose often 46 µM), without a hit: top-dose activity change, negative = inhibition, usual class: inhibitors. actives 2.1% (n = 360,000); further: on the % scale 0 is the no-effect control and ±100 the full control effect; nearly all actives have a fitted effect of over 60% in size
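Cells were seeded and rested 2 h, then exposed to compounds for 18-24 h. CellTiter-Fluor was read first as a viability measure. BugLite was added 15 min before the final luminescent read of ARE-luciferase activity in A549 cells.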
Nrf2 activator: activators of Nrf2 (ARE) signaling | AREc32 ARE-luciferase reporter (MCF7-derived line), luminescence, 24 h | Potency, µM (titrated, usually from 46.1 µM), inactives show top-dose activation, usual class: activators | actives 0.31% (n = 410,000); further: % of control where 0% means no effect; nearly all actives have a fitted effect of over 65% in size
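Luciferase luminescence (Steady-Glo, 30 min at room temperature) served as the read-out of ARE activation in AREc32 cells treated with compounds for 24 hr at 37 deg C.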
PINK1 expr mod: changes PINK1 expression | AID 624263 | actives 0.2% (n = 410,000) | PINK1 immunofluorescence, high-content cytometry, 24 h | Potency, µM (doses to about 76.6 µM), for the others: top-dose activation (PINK1 increase), usual class: activators; active means well fitted activation curve with a large enough effect; inconclusive means small, poorly fitted or top-dose-only effect; cell line not stated here; further: % of control where 0% means no effect; nearly all actives have a fitted effect of over 65% in size
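Decision-based qHTS: stable cells, 24 h exposure to five compound concentrations, CCCP as control. Fixed cells stained for PINK1 plus nuclear, mitochondrial and cell markers, cytometer read.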
A549 tox: kills or reduces viability of A549 cells in Nrf2 counter-screen; AID 504648; actives 0.16% (n = 390,000); A549 ARE-Fluc cells, CellTiter-Fluor viability, 18-24 h; Potency, µM (titrated, usually from 46 µM), inactives show top-dose activity change, negative = cytotoxicity, hits mostly inhibitors; further: on the % scale 0 is the no-effect control and ±100 the full control effect
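A549 ARE_Fluc cells in 5% FBS OPTI-MEM were exposed to compounds in concentration-response for 18-24 h at 37 deg C. Viability was read by CellTiter-Fluor fluorescence (Ex 405/Em 525) after 30 min, before the luciferase read.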
Numbers without * were called inactive; u = inconclusive; x = no result given; ! = not active in a repeat; [ ] = dose if it differs, or a comment. Unless noted, the call rests on the fitted dose curve; in most records, active means well fitted curve in the direction sought with a large enough effect; inconclusive means small, poorly fitted or top-dose-only effect, or another doubt; inactive means no such curve, though single readings can be large; an effect the other way counts as inactive or inconclusive. Potency means the concentration at half of the fitted maximal effect.

SMILES	Epigenetic derep	Nrf2 block	Nrf2 activator	PINK1 expr mod	A549 tox
CSc1ncc(Cl)c(C(=O)Nc2ccc(S(=O)(=O)N3CCC(C)CC3)cc2)n1	0.0%	20.6µM*	0.2%	1.9%	-9.3%
COc1ccc(-c2nc3ccccc3n2Cc2ccc(C)cc2)cc1	-0.7%	x	8.3%	23.6%	-2.0%
COc1ccc(C2Nc3ccccc3C(=O)N2Cc2ccc(-c3ccccc3)cc2)cc1COc1ccc(NC(C)=O)cc1 (configuration not stated)	x	2.5%	x	x	12.1%
CNc1cccc(S(=O)(=O)N2CCN(S(=O)(=O)c3ccc4c(c3)OCCO4)CC2)c1	x	-1.9%	x	x	6.0%
CN(C)c1ccc(-c2nccc(Nc3ccc(F)cc3)n2)cc1	x	x	x	6.4%	x
COc1ccc(OCc2nc3ccccc3n2C(C)C)cc1	-2.1%	23.1µM*	5.3%	0.0%	0.0%
CCOc1ccc(C(=O)C2CCN(CC(=O)Nc3ccccc3N3CCOCC3)CC2)cc1	-2.9%	11.6µM*	1.7%	10.8%[38.3 µM]	-13.8%[1.84 µM]
COc1cccc(-c2nc3cc4c(cc3cc2CN(C(=O)c2cccs2)C2CC2)CCC4)c1OC	x	x	x	6.3%	x
CCOC(=O)c1cccc(Nc2c3c(nc4ccccc24)CCC3)c1	0.5%	20.6µM*	-1.8%	7.8%	-16.4%
O=C(Nc1ccc(S(=O)(=O)N2CCCCC2)cc1)c1ccc(Cl)nc1	x	18.4µM*	0.4%	6.1%	-11.6%
COc1ccc(Cl)cc1NC(=O)C1COc2ccccc2O1 (configuration not stated)	0.5%	2.8%	3.55µM*	2.1%	-0.4%
Cc1cc(C)c(S(=O)(=O)Nc2cccc3nsnc23)c(C)c1	1.2%	-25.8%	-0.3%	2.8%	-3.6%
Cc1ccc(CNC(=O)C(=O)NCC2OCCN2S(=O)(=O)c2ccc(Br)cc2)cc1 (configuration not stated)	x	16.4µM*	4.9%	-1.9%	-4.0%
CCCNC(=O)c1ccc2c(c1)C1C3CCC(C3)C1C(c1ccccc1)N2 (configuration not stated)	-0.5%	20.6µM*	0.4%	1.2%	u
O=[N+]([O-])c1cccc(S(=O)(=O)Nc2ccc(Cc3ccncc3)cc2)c1	-1.1%	16.4µM*	0.4%	-0.3%	1.9%
CCOC(=O)C1=C(C)NC(C)=C(C(=O)OCC)C1c1cn(-c2ccccc2)nc1-c1ccco1	-6.3%	-13.3%	5.4%	7.2%	-8.8%
Cc1ccc(S(=O)(=O)Nc2cc3c(cc2NCc2ccccc2)n(C)c(=O)n3C)cc1	1.9%	u	u	4.9%	-15.7%
Cc1cc(C)c(S(=O)(=O)NCCc2ccncc2)c(C)c1	x	-28.2%	0.2%	3.8%	-3.2%
COc1cc(N=c2ssnc2Cl)c(OC)cc1Cl	11.7%	23.1µM*!	7.9%	2.3%	u
N=c1c2c(ccn1CCCc1ccccc1)Oc1ccc3ccccc3c1C2c1ccccc1 (configuration not stated)	x	14.6µM*	x	x	14.6µM*
CN=c1scc(C)n1/N=C/c1ccc(O)c(O)c1O	-2.3%	16.6%	4.0%	-1.1%	-11.4%
O=[N+]([O-])c1ccc(-c2csc3[n+]2CCS3)cc1	-0.3%	u	0.6%	0.4%	-16.7%
NNC(=O)C1=NOC2COC3(CCN(c4ncccn4)CC3)OCC12 (configuration not stated)	0.3%	u	-0.8%	-3.4%	-4.2%
C1CCC[C@H]2CCCN3CC[C@H](CCCCCC[C@@H]4CCCN5CC[C@H](CC1)OC45)OC23	0.0%	x	x	x	x
O=C(c1cccn1-c1nnc(N2CCCC2)s1)N1CCN(c2ccc(Cl)cc2)CC1	2.4%	0.0%	3.9%	-2.1%	14.7%
SMILES	Epigenetic derep	Nrf2 block	Nrf2 activator	PINK1 expr mod	A549 tox
COc1ccc(Cn2c(O)c(C=Nc3ccc(O)cc3)c3ccccc3c2=O)cc1	-1.3%	u	-0.2%	6.1%	u
CCN(CC)c1ccc(CNc2nc3ccccc3n2C(C)C)cc1	-1.1%	u	-0.3%	22.4µM*	u
Cc1ccc(NS(=O)(=O)c2cccc(C(=O)NCC3CCCO3)c2)cc1 (configuration not stated)	x	20.6µM*	5.3%	-1.7%	-1.0%
CC1=C(CO)C(=O)OC([C@@H](C)C2CC[C@H]3C4C[C@H]5O[C@]56[C@@H](O)C=CC(=O)[C@]6(C)C4CC[C@]23C)C1 (some centres not stated)	0.0%	13µM*	-2.4%	-0.1%	-17.8%
Cc1ccc(/C=C2\SC(=S)N(CCCC(=O)Nc3ccc(O)cc3)C2=O)cc1	-1.0%	16.4µM*	0.3%	0.2%	-13.3%
Clc1ccc(Br)cc1-c1nc(-c2ccncc2)no1	-1.1%	u	3.98µM*	-3.5%	0.4%
Cc1ccc(C)c(NS(=O)(=O)c2cc(C(=O)O)ccc2Cl)c1	-1.5%	x	x	x	x
COc1cccc2cc(-c3nc4ccc(C)cc4[nH]3)c(=O)oc12	1.3%	x	5.9%	4.0%	-1.7%
COc1cc2nc(CN(CCO)C3CS(=O)(=O)CC3O)nc(N3CCCCC3)c2cc1OC (configuration not stated)	x	x	x	0.3%	x
COc1ccc(-c2csc(NC(=O)C3=NN(c4ccccc4)C(=O)CC3)n2)cc1	-4.4%	20.6µM*	-0.7%	6.1%	u
O=C(c1ccc(N2CCCCC2)c([N+](=O)[O-])c1)N(Cc1ccccc1)c1ccccn1	-1.1%	16.4µM*	3.2%	0.3%	-8.3%
CCCCNS(=O)(=O)c1ccc(S(=O)(=O)NCc2ccncc2)cc1	-1.2%	7.31µM*	-0.3%	2.0%[38.3 µM]	-16.0%
COc1ccc2c(c1)-c1nc(-n3ncc(C(=O)N(C)C(C)c4ccon4)c3C3CC3)ncc1CC2 (configuration not stated)	x	x	x	1.8%	x
Cc1nc2ccccc2c(=O)n1NCc1cc(Br)cs1	-0.1%	-12.2%	7.94µM*	2.8%[38.3 µM]	6.0%
O=C(C1=C[C@H](c2ccc(C(F)(F)F)cc2)C[C@H](OCc2ccc(CO)cc2)O1)N1CCN(Cc2ccc3c(c2)OCO3)CC1	-1.5%	u	4.7%	0.5%	u
O=S(=O)(c1ccccc1Cl)N1CCCC(c2nc(-c3cccnc3)no2)C1 (configuration not stated)	-1.0%	25.9µM*	2.2%	1.3%[38.3 µM]	4.3%
COc1cc(F)cc(F)c1[S+](=O)([O-])N1CCN([S+](=O)([O-])c2ccc3c(c2)OCCO3)CC1	x	8.1%	x	x	-4.6%
Cc1cc(C)cc(NS(=O)(=O)c2ccc3[nH]cc(C(=O)NCc4ccco4)c(=O)c3c2)c1	0.9%	16.4µM*	-0.2%	-0.8%	-11.3%
COCCN1CCN(C(=O)c2cnn(-c3nccc(-c4ccccc4OC)n3)c2-c2ccco2)CC1	x	x	x	-0.3%	x
O=C(COC(=O)c1ccc2[nH]c3c(c2c1)CCCC3)Nc1ccccc1Cl	-4.6%	u	-0.5%	8.5%	-2.0%
C=C(C)c1cccc(C(C)(C)NC(=O)Nc2ccc(C)cn2)c1	-1.0%	u	6.2%	11.1%	-7.4%
CCCCCCCCCCCCCCCC[n+]1cccc2ccccc21	0.0%	25.9µM*	-3.5%	-2.9%	-17.5%
Cc1nnc(NC(=O)c2ccc(S(=O)(=O)N(C)Cc3ccccc3)cc2)o1	0.0%	18.4µM*	-1.9%	0.6%	-23.2%
Cc1ccc(NC(=O)CSc2nc3ccccc3c3nc(CCc4c(C)n[nH]c4C)nn23)cc1F	1.8%	13µM*	-0.3%	25.1%[38.3 µM]	u

Screening results (PubChem BioAssay)
